Reference: PubChem BioAssay (NCATS)
Several values for one entry are separate records, joined by “and”; a condition that tells them apart may be missing. Equal values may be shown once. Results filed as inconclusive are left out. Activity calls are given as the source filed them. Unless noted, calls follow the shape of the dose curve; as a rule, active = well fitted curve in the direction sought with a large enough effect; inconclusive = small, poorly fitted or top-dose-only effect, or another doubt; inactive = no such curve, though single readings can be large; an effect the other way counts as inactive or inconclusive.

Experiments:
[1] = qHTS assay for small molecule agonists of the antioxidant response element (ARE) signaling pathway (AID 651741; active = well fitted activation curve with a large enough effect in the signal ratio; the % refers to the signal ratio; also: % of control where 0% means no effect)
Outline: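 HepG2 ARE-bla reporter cells, 2,000/well; 5 h settle at 37 C/5% CO2; compound pin transfer (23 nL, DMSO); 16 h at 37 C; LiveBLAzer B/G FRET substrate, 2 h RT; fluorescence intensity read.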

[2] = qHTS assay for small molecule activators of the p53 signaling pathway (AID 651743; active = well fitted activation curve with a large enough effect in the signal ratio, not every such curve was filed as active; the % refers to the signal ratio; also: % of control where 0% means no effect); conditions: HCT-116 p53RE-bla, beta-lactamase FRET ratio, 16 h; activation: hits give high values
Outline: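 Reporter: beta-lactamase driven by p53 response elements, stably integrated in HCT-116 cells. Cells seeded at 4,000/well, 5 h preincubation, compound (DMSO) 16 h at 37 C; B/G FRET substrate 2 h RT; fluorescence intensity read.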

[3] = qHTS assay for small molecule disruptors of the mitochondrial membrane potential - 1 hr assay (AID 651754; calls by dose curve; also: % is scaled to controls: 0 for no effect and ±100 for the full control effect; nearly all actives have a fitted effect of over 35% in size)
Outline: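 In this qHTS format, a 1 hr compound treatment of HepG2 cells precedes Mito-MPS staining, and membrane potential is judged from aggregate (red) against monomer (green) fluorescence intensity.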

[4] = qHTS assay for small molecule disruptors of the mitochondrial membrane potential - 5 hr assay (AID 651755; calls by dose curve; also: % is scaled to controls: 0 for no effect and ±100 for the full control effect; nearly all actives have a fitted effect of over 40% in size)
Outline: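 Read-out: ratiometric Mito-MPS fluorescence, green monomer (ex 490/em 535) vs red mitochondrial aggregate (ex 540/em 590). HepG2 cells treated 5 hr at 37C before 30 min dye loading.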

[5] = biological target: Tumor necrosis factor (Homo sapiens) (UniProt P01375); experiment: qHTS assay to identify small molecules that stimulate Tumor Necrosis Factor-alpha (TNF-alpha) secretion (AID 651757; active = well fitted curve in the direction sought with a large enough effect in the signal ratio; the % refers to the signal ratio; also: 0% is about no effect)
Chain of Tumor necrosis factor (Homo sapiens) (P01375 whole entry, looked up): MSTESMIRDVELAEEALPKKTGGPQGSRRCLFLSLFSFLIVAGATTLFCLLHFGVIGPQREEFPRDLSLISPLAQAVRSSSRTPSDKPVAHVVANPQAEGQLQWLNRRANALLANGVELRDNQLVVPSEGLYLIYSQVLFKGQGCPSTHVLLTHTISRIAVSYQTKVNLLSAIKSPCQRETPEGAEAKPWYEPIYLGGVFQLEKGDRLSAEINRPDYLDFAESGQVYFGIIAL
Outline: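 Using 3000 THP-1 cells per well, compounds and controls were applied for 17 hrs at 37 C. Detection followed with two labeled anti-TNF-alpha antibodies (cryptate donor, XL665 acceptor) for 3 hr at room temperature, measured by TR-FRET.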

[6] = qHTS assay to identify small molecules that stimulate interleukin-8 (IL-8) secretion (AID 651758; active = well fitted activation curve with a large enough effect in the signal ratio; the % refers to the signal ratio; also: 0% is about no effect)
Outline: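 Compounds are added to THP-1 cells (2000 per well) and left 16 hrs at 37 C. A labeled anti-IL-8 antibody pair is then added, and IL-8 secretion is measured by time-resolved FRET after 1-3 hrs at room temperature.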

[7] = qHTS assay for environmental chemicals that activate the Aryl hydrocarbon Receptor (AhR) signaling pathway (AID 651777); conditions: 1A2-DRE human hepatoma cells, luciferase, 24 h; activation: hits give high values; also: % of control where 0% means no effect; nearly all actives have a fitted effect of over 15% in size
Outline: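 Luminescence (One-Glo, 30 min, room temperature) reports AhR-driven luciferase in stably transfected human hepatoma cells bearing DRE and CYP1A2 promoter. Cells (1,200/well) were treated with compound for 24 hr at 37 C in qHTS format.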

[8] = biological target: Peroxisome proliferator-activated receptor alpha (Homo sapiens) (UniProt Q07869); experiment: qHTS assay for small molecule agonists of the peroxisome proliferator-activated receptor alpha (PPARalpha) signaling pathway (AID 651778); conditions: PathHunter PPARalpha complementation, chemiluminescence, 6 h; max response: hits give high values; also: % of control where 0% means no effect
Chain of Peroxisome proliferator-activated receptor alpha (Homo sapiens) (Q07869 whole entry, looked up, the tested form may be a part): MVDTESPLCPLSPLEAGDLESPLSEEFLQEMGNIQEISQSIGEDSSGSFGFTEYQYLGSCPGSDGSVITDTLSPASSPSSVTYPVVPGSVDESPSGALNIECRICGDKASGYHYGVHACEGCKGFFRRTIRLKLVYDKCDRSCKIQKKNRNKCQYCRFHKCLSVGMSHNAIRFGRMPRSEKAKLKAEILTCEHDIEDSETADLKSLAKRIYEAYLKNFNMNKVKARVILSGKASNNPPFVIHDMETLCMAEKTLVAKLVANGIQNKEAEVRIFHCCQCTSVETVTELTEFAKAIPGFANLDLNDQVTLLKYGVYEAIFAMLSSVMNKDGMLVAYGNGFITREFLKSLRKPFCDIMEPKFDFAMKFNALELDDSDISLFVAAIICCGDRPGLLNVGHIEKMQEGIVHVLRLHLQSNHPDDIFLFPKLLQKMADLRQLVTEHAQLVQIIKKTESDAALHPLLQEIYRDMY
Outline: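 Enzyme-fragment complementation assay in which ligand-bound PPARalpha translocates and forms an active enzyme that generates chemiluminescence. Cells were plated overnight, exposed to compound for 6 hr at 37 C, and then given detection reagent for 60 min at room temperature.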

[9] = biological target: Nuclear receptor ROR-gamma (Homo sapiens) (UniProt P51449); experiment: qHTS assay for small molecule antagonists of the retinoid-related orphan receptor gamma (ROR-gamma) signaling pathway (AID 651802);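 also: CHO cells with doxycycline-induced ROR-gamma expression; luciferase reporter luminescence driven by ROR response element; % is scaled to controls: 0 for no effect and ±100 for the full control effect; nearly all actives have a fitted effect of over 60% in size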
Chain of Nuclear receptor ROR-gamma (Homo sapiens) (P51449 whole entry, looked up): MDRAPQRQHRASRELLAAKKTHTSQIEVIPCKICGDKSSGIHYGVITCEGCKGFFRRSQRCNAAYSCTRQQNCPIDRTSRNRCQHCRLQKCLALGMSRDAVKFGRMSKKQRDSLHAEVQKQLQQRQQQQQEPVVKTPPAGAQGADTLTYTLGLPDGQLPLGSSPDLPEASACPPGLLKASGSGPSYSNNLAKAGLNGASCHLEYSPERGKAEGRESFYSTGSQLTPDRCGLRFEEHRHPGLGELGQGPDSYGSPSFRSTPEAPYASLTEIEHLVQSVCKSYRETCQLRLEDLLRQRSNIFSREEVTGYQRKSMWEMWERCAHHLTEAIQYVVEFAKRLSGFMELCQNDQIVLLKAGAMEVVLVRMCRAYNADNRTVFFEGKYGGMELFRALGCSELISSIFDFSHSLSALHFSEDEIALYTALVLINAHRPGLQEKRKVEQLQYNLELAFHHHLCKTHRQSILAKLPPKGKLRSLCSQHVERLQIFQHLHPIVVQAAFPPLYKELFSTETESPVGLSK
Outline: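 Doxycycline-induced reporter activity in engineered CHO cells (TET-inducible ROR, RORE-LUC) was measured by luminescence after 16hr compound exposure at 37C.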

[10] = qHTS assay for small molecule agonists of the antioxidant response element (ARE) signaling pathway measured by Nrf2-dependant transcriptional activity (AID 720636; active = well fitted curve in the direction sought with a large enough effect in the repeat runs; an effect the other way counts as inactive or inconclusive; also: % of control where 0% means no effect)
Outline: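 Nrf2-dependent transcription read as ONE-Glo luciferase signal from ARE-luc HepG2 reporter cells after 16 hr compound treatment at 37 C, 5% CO2, in assay medium with 1% dialyzed FBS.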

[11] = qHTS assay for small molecule antagonists of the retinoid-related orphan receptor gamma (ROR-gamma) signaling pathway - cell viability counter screen (AID 720652; active = well fitted curve in the direction sought with a large enough effect in the repeat runs; an effect the other way counts as inactive or inconclusive;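 also: CHO reporter cells with doxycycline-induced ROR-gamma expression; compound exposure lasted 16 hr before ATP read; % is scaled to controls: 0 for no effect and ±100 for the full control effect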)
Outline: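 ATP-based viability readout in the ROR-gamma reporter CHO cells after 16 hr compound exposure under doxycycline induction.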

[12] = qHTS assay for cell viability of HEK293 cells (AID 743288); conditions: ATP luminescence (CellTiter-Glo), 18 h; max response: hits give low values; also: % is scaled to controls: 0 for no effect and ±100 for the full control effect; nearly all actives have a fitted effect of over 50% in size
Outline: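 Quantitative high-throughput screen: compounds were pinned onto parental HEK293 cells (2,000 per well) after a minimum 5 h settling at 37 C, incubated 18 h at 37 C, and intracellular ATP measured by luciferase luminescence.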

[13] = qHTS assay for cell viability of the p53RE-bla HCT-116 cell line (AID 743292); also: % is scaled to controls: 0 for no effect and ±100 for the full control effect; nearly all actives have a fitted effect of over 55% in size
Outline: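 ATP-based luminescent viability (CellTiter-Glo, 30 min RT) after 16 h compound treatment at 37 C of p53RE-bla HCT-116 cells, seeded at 4,000 cells/well and rested 5 h before dosing.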

[14] = qHTS profiling for inhibitors of Plasmodium falciparum proliferation (AID 504749);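 also: 0% = DMSO vehicle and full inhibition = artemisinin control; nearly all actives have a fitted effect of over 60% in size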; conditions: P. falciparum in erythrocytes, SYBR Green DNA, 72 h, at 28.7 µM (top of the series)
Outline: (§1)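 SYBR Green fluorescence (ex 485 nm, em 535 nm) reports parasite DNA after 72 h compound exposure of infected red cells at 0.3% parasitemia, 2.5% hematocrit; signal normalized to 0.29 uM artemisinin and vehicle wells.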

[15] = system: 3D7; experiment: as above; conditions: P. falciparum in erythrocytes, SYBR Green DNA, 72 h; series mostly up to 28.7 µM
Outline: as §1

[16] = system: 7G8; experiment: as above; conditions: P. falciparum in erythrocytes, SYBR Green DNA, 72 h; series mostly up to 28.7 µM
Outline: as §1

[17] = system: AA1029; experiment: as above; conditions: P. falciparum in erythrocytes, SYBR Green DNA, 72 h; series mostly up to 28.7 µM
Outline: as §1

[18] = system: AS120; experiment: as above; conditions: P. falciparum in erythrocytes, SYBR Green DNA, 72 h; series mostly up to 28.7 µM
Outline: as §1

[19] = system: ATS189; experiment: as above; conditions: P. falciparum in erythrocytes, SYBR Green DNA, 72 h; series mostly up to 28.7 µM
Outline: as §1

[20] = system: ATS95; experiment: as above; conditions: P. falciparum in erythrocytes, SYBR Green DNA, 72 h; series mostly up to 28.7 µM
Outline: as §1

[21] = system: C2A; experiment: as above; conditions: P. falciparum in erythrocytes, SYBR Green DNA, 72 h; series mostly up to 28.7 µM
Outline: as §1

[22] = system: CP185; experiment: as above; conditions: P. falciparum in erythrocytes, SYBR Green DNA, 72 h; series mostly up to 28.7 µM
Outline: as §1

[23] = system: CP191; experiment: as above; conditions: P. falciparum in erythrocytes, SYBR Green DNA, 72 h; series mostly up to 28.7 µM
Outline: as §1

[24] = system: CP192; experiment: as above; conditions: P. falciparum in erythrocytes, SYBR Green DNA, 72 h; series mostly up to 28.7 µM
Outline: as §1

[25] = system: CP194; experiment: as above; conditions: P. falciparum in erythrocytes, SYBR Green DNA, 72 h; series mostly up to 28.7 µM
Outline: as §1

[26] = system: CP201; experiment: as above; conditions: P. falciparum in erythrocytes, SYBR Green DNA, 72 h; series mostly up to 28.7 µM
Outline: as §1

[27] = system: CP203; experiment: as above; conditions: P. falciparum in erythrocytes, SYBR Green DNA, 72 h; series mostly up to 28.7 µM
Outline: as §1

[28] = system: CP211; experiment: as above; conditions: P. falciparum in erythrocytes, SYBR Green DNA, 72 h; series mostly up to 28.7 µM
Outline: as §1

[29] = system: CP215; experiment: as above; conditions: P. falciparum in erythrocytes, SYBR Green DNA, 72 h; series mostly up to 28.7 µM
Outline: as §1

[30] = system: CP217; experiment: as above; conditions: P. falciparum in erythrocytes, SYBR Green DNA, 72 h; series mostly up to 28.7 µM
Outline: as §1

[31] = system: CP237; experiment: as above; conditions: P. falciparum in erythrocytes, SYBR Green DNA, 72 h; series mostly up to 28.7 µM
Outline: as §1

[32] = system: CP238; experiment: as above; conditions: P. falciparum in erythrocytes, SYBR Green DNA, 72 h; series mostly up to 28.7 µM
Outline: as §1

[33] = system: CP247; experiment: as above; conditions: P. falciparum in erythrocytes, SYBR Green DNA, 72 h; series mostly up to 28.7 µM
Outline: as §1

[34] = system: CP250; experiment: as above; conditions: P. falciparum in erythrocytes, SYBR Green DNA, 72 h; series mostly up to 28.7 µM
Outline: as §1

[35] = system: CP252; experiment: as above; conditions: P. falciparum in erythrocytes, SYBR Green DNA, 72 h; series mostly up to 28.7 µM
Outline: as §1

[36] = system: CP256; experiment: as above; conditions: P. falciparum in erythrocytes, SYBR Green DNA, 72 h; series mostly up to 28.7 µM
Outline: as §1

CN1[C@H]2CC(OC(=O)[C@H](CO)c3ccccc3)C[C@H]1[C@H]1O[C@H]12 (some centres not stated)
inactive: Potency [1] | activation [2] -1.86% and -3.02% | Potency [3] | Potency [4] | outcome [5] | outcome [6] | activation [7] -0.0972% and -0.778% | max response [8] -2.4% and 1.32% | Potency [9] | Potency [10] | Potency [11] | max response [12] -2.2% and 1.37% | Potency [13] | activity, negative = inhibition ([14]; parasite line A) 1.25% | activity, negative = inhibition ([14]; parasite line B) -7.4% | Potency [15] | Potency [16] | Potency [17] | Potency [18] | Potency [19] | Potency [20] | Potency [21] | Potency [22] | Potency [23] | Potency [24] | Potency [25] | Potency [26] | Potency [27] | Potency [28] | Potency [29] | Potency [30] | Potency [31] | Potency [32] | Potency [33] | Potency [34] | Potency [35] | Potency [36]
